Among the data in PubChem BioAssay (EPA / NIEHS) are outcome and AC50 values, retold here.

Records with an inconclusive call do not appear. Some compounds were tested as several samples or in several runs, with calls that do not always agree. Activity calls are given as the source filed them. The calls were made as follows: active = hit-call score of the fitted dose curve at least 0.9, where 1 is the maximum; inconclusive = response in the unintended direction; inactive = score below 0.9.

A short description of experiment [1]: ATG_XTT_Cytotoxicity: Cytotoxicity Assessment in the Attagene TRANS-FACTORIAL HepG2 Assay (AID 2283584). The procedure, abridged:
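HepG2 human liver cells, transiently transfected with multiple GAL4-UAS reporter units, were dosed and read at 24 h by XTT as cell number. Loss of signal was fitted relative to DMSO negative control baseline.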

Experiment [2] in a line: TOX21_p53_BLA_p2_viability: Viability Assessment in the Tox21 HCT-116 p53 Agonism Beta-lactamase Assay, Phase 2 (AID 2283591).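 Also: compound exposure lasted 16 h at 37 °C; actives lower the ATP signal meaning cytotoxicity.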 The procedure, abridged: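 HCT116 p53-bla cells, 4000/well, dosed after 5 h plating (217-fold dilution of DMSO stocks) and incubated 16 h at 37C. Viability taken as cellular ATP by CellTiter-Glo luminescence after 30 min RT; signal loss marks cytotoxicity.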

Experiment [3] has as its target Cellular tumor antigen p53 (Homo sapiens) (UniProt P04637). The experiment is described as follows: TOX21_p53_BLA_p2_ratio: Tox21 HCT-116 p53 Agonism Beta-lactamase Assay, Ratio, Phase 2 (AID 2283592). The procedure, abridged:
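Ratio endpoint: beta-lactamase cleavage of CCF4-AM, blue (460 nm) over green (530 nm). HCT116 reporter line; 16 h treatment, 37C; substrate 2 h RT.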

A short description of experiment [4]: TOX21_p53_BLA_p3_viability: Viability Assessment in the Tox21 HCT-116 p53 Agonism Beta-lactamase Assay, Phase 3 (AID 2283593).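 Also: cells exposed to compound for 16 h before reading.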 The essentials:
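HCT116 cells, 4000/well, dosed 5 h after plating by pin transfer (217-fold dilution from DMSO stock) and incubated 16 h at 37C, 5% CO2. Viability read as ATP luminescence with CellTiter-Glo after 30 min at room temperature.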

The target of experiment [5] is Cellular tumor antigen p53 (Homo sapiens) (UniProt P04637). The experiment is described as follows: TOX21_p53_BLA_p3_ratio: Tox21 HCT-116 p53 Agonism Beta-lactamase Assay, Ratio, Phase 3 (AID 2283596). The essentials: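 Cells were seeded at 4000/well, rested 5 h at 37C, then dosed with DMSO compound solutions (217-fold dilution) for 16 h. CCF4-AM substrate was loaded for 2 h at room temperature, and the 460/530 nm emission ratio was fitted for gain of signal versus DMSO.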

Experiment [6] is described as follows: TOX21_p53_BLA_p4_viability: Viability Assessment in the Tox21 HCT-116 p53 Agonism Beta-lactamase Assay, Phase 4 (AID 2283597).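 Also: hits lower the luminescence signal meaning cytotoxicity.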 The procedure, abridged:
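Cytotoxicity was inferred from loss of CellTiter-Glo luminescence. HCT116 cells had been dosed with compounds after 5 h plating, incubated 16 h at 37C and 5% CO2, and exposed to the CCF4-AM substrate for 2 h.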

Experiment [7] has as its target Cellular tumor antigen p53 (Homo sapiens) (UniProt P04637). As to the kind of experiment: TOX21_p53_BLA_p5_ratio: Tox21 HCT-116 p53 Agonism Beta-lactamase Assay, Ratio, Phase 5 (AID 2283599). The essentials:
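HCT-116 p53-bla cells (4000/well) plated 5 h, dosed with compound (217-fold DMSO dilution) for 16 h at 37 C; CCF4-AM substrate 2 h at room temperature. Activity is the 460/530 nm emission ratio (405 nm excitation), fitted in gain-of-signal direction versus DMSO.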

For experiment [8] the target is unchanged. As to the kind of experiment: TOX21_p53_BLA_p4_ratio: Tox21 HCT-116 p53 Agonism Beta-lactamase Assay, Ratio, Phase 4 (AID 2283601). The essentials: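 HCT-116 p53 beta-lactamase reporter cells (4000/well) preincubated 5 h, then compound (217-fold dilution of DMSO stock) for 16 h at 37C. CCF4-AM substrate added 2 h at room temperature; 460/530 nm emission ratio fitted upward versus DMSO.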

A short description of experiment [9]: TOX21_p53_BLA_p5_viability: Viability Assessment in the Tox21 HCT-116 p53 Agonism Beta-lactamase Assay, Phase 5 (AID 2283600). The essentials: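 Luciferase-coupled ATP quantitation of cells treated for 16 h (37C, 5% CO2) with test chemicals delivered in DMSO via a 217-fold dilution; 4000 cells/well; reagent incubated 30 min at room temperature before luminescence reading.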

Chain of Cellular tumor antigen p53 (Homo sapiens) (P04637 whole entry, looked up): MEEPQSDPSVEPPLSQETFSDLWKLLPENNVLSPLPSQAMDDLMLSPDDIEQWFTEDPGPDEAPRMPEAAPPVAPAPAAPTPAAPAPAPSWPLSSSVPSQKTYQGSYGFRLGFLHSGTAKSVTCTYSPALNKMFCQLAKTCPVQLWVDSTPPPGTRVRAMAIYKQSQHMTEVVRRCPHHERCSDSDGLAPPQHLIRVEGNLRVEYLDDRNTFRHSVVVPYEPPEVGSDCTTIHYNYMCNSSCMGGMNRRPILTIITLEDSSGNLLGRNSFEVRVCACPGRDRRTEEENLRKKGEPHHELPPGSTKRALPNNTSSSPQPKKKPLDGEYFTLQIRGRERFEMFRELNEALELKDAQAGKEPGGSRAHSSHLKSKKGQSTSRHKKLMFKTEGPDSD

`CCC(C)(C)C1CCC(OC)CC1` (centres undefined): the call in [1], in experiment [2], in experiment [3], in [4], in experiment [5] and in experiment [6] was inactive. The outcome in experiment [7] and in experiment [8] was inactive.

On to `CC(O)COCC(C)O` (centres undefined), for which the outcome in experiment [1], in [2], in experiment [3], in experiment [4], in experiment [5] and in experiment [6] was inactive. Also, the outcome in [7], in experiment [9] and in experiment [8] was inactive.

On to `O=C1OCc2ccccc21`, for which the molecule was called inactive in experiment [1].

As to `Cc1ccccc1S`, the result in experiment [1] was inactive.

As to `Nc1ccn([C@H]2CC[C@@H](CO)O2)c(=O)n1`, the molecule was classed as inactive in experiment [1], in [2], in experiment [3], in experiment [4], in [5] and in [6]. Moreover, the result in experiment [7], in experiment [9] and in experiment [8] was inactive.

`COC(=O)C(C)Oc1ccc(Oc2ncc(C(F)(F)F)cc2Cl)cc1` (centres undefined): the molecule was called inactive in experiment [1], in experiment [2], in [3], in [4], in experiment [5] and in experiment [6]. Also, the molecule was classed as inactive in experiment [9].

Regarding `CCCOC(=O)CC`, in experiment [1], the result was inactive.

In the case of `O=C1CCC(=O)N1`, in experiment [1], the call was inactive.

`O=C(O)c1cc2ccccc2cc1O`: the call in [1] was inactive.

Regarding `CCCCCCCC1CCCC1=O` (centres undefined), the result in experiment [1], in experiment [2], in experiment [3], in experiment [5], in experiment [6] and in experiment [7] was inactive. The call in experiment [9] and in experiment [8] was inactive.

`C=CC(O)CCCCC` (centres undefined): the molecule was called inactive in experiment [1], in [2], in experiment [3], in experiment [4], in [6] and in experiment [9].

With `CC(CCO)CC(C)(C)C` (centres undefined), the outcome in experiment [1], in [2], in experiment [3], in [5], in [6] and in [7] was inactive. In addition, the molecule was called inactive in experiment [9] and in experiment [8].

With `CC(=O)Nc1cc(S(=O)(=O)O)cc2cc(S(=O)(=O)O)c(N=Nc3ccccc3)c(O)c12`, the outcome in experiment [1], in experiment [2], in experiment [3], in experiment [5], in experiment [6] and in experiment [7] was inactive. In addition, the molecule was classed as inactive in experiment [9] and in experiment [8].

On to `NC(N)=S`, for which the outcome in experiment [1], in experiment [2], in [3], in experiment [4], in [5] and in experiment [7] was inactive. The molecule was classed as inactive in experiment [9] and in experiment [8].

Regarding `CC1(C)CC(N)CC(C)(CN)C1` (centres undefined), the result in [1], in [2], in [3], in experiment [4], in experiment [5] and in experiment [7] was inactive. For the same molecule, the call in experiment [9] and in experiment [8] was inactive.

Regarding `O=[N+]([O-])c1cc(N(CCO)CCO)ccc1NCCO`, the call in [1], in experiment [2], in experiment [3], in experiment [4], in experiment [5] and in [9] was inactive. Moreover, the outcome in experiment [8] was inactive.

Consider `Nc1cc([N+](=O)[O-])ccc1C(=O)O`, for which the call in experiment [1], in experiment [2], in [3], in experiment [5], in experiment [7] and in [9] was inactive. Also, the outcome in experiment [8] was inactive.

For the molecule `CCCCC(CC)COCCO` (centres undefined), the call in experiment [1], in experiment [2], in experiment [3], in [5], in experiment [7] and in experiment [8] was inactive.

For the molecule `O=c1cc(-c2ccc(O)cc2)oc2cc(O)cc(O)c12`, the molecule was classed as inactive in [1], in experiment [2], in [3], in experiment [5], in [6] and in experiment [7]. The molecule was called inactive in experiment [9] and in [8]. In addition, the results for the half-maximal activity concentration (AC50) in [5] and in experiment [8] were 14.6 µM (active) and 13.4 µM (active), respectively.

As to `CCCCCCCCCCCCCC(=O)OCC`, the molecule was classed as inactive in experiment [1], in [2], in [3], in experiment [5], in experiment [7] and in experiment [9].

For the molecule `CCc1cccc(O)c1`, the molecule was classed as inactive in [1], in experiment [2], in [3], in experiment [5], in experiment [6] and in experiment [7]. Also, the call in [9] and in experiment [8] was inactive.

With `CC(=O)C1C(=O)C=C(C)OC1=O` (centres undefined), the outcome in [1], in experiment [2], in experiment [3], in [4], in experiment [5] and in [7] was inactive. For the same molecule, in experiment [8], the outcome was inactive.

On to `CCCCCC(=O)O[C@]1(C(C)=O)CC[C@H]2[C@@H]3CCC4=CC(=O)CC[C@]4(C)[C@H]3CC[C@@]21C`, for which the outcome in experiment [1], in [2], in [3], in experiment [4], in [5] and in [7] was inactive. Moreover, the outcome in experiment [9] and in experiment [8] was inactive.

`CCCCCCCCCC(=O)OCC`: the result in experiment [1], in experiment [2], in experiment [3], in experiment [4], in experiment [5] and in [7] was inactive. The molecule was classed as inactive in [9] and in [8].

Turning to `NC(=O)c1cnccn1`, the molecule was classed as inactive in [1], in [2], in [3], in experiment [4], in experiment [5] and in [7]. For the same molecule, the molecule was called inactive in experiment [9] and in experiment [8].

Consider `CCCCCCOC(C)=O`, for which the call in experiment [1], in [2], in [3], in experiment [5], in [7] and in experiment [9] was inactive. Also, in experiment [8], the outcome was inactive. Also, in experiment [6], the half-maximal activity concentration (AC50) was 24.9 µM (active).

As to `CC(O)CNCC(C)O` (centres undefined), the molecule was called inactive in experiment [1], in [2], in experiment [3], in experiment [4], in experiment [5] and in experiment [7]. Besides, the result in [8] was inactive.
